Source: PubChem
Only some compounds are listed: those with a hit (about 1.1% of all), similar ones and a draw of the others.
MOR-DOR ag: OPRM1-OPRD1 heterodimerization agonism | cells, luminescence | activation, % at 9.3 µM | actives 0.3% (n = 340,000)
HTR5A ag: activates human HTR5A in OPRM1-OPRD1 agonist counter-screen; P47898; HTR5A agonist assay, luminescence, cell-based; activation, % at 9.3 µM; actives 0.61% (n = 340,000); AID 504692; in the data active = activation mostly above about 9.5%, no sharp cut-off; inactive = mostly below about 7.6%
Target sequence (P47898 whole entry, looked up): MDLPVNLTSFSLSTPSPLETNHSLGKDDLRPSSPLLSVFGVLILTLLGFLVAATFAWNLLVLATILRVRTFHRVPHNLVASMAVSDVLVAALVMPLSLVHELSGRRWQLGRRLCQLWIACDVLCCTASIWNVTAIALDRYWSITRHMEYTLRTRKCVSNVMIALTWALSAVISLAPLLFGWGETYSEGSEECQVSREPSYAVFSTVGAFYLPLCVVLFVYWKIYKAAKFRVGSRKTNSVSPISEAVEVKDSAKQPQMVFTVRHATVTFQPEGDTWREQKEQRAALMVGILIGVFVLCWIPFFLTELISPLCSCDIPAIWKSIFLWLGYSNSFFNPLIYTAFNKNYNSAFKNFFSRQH
MOR-DOR inv ag: inverse agonist of human OPRM1-OPRD1 heterodimerization; P35372+P41143; cell-based MOR-DOR heterodimer luminescence, inverse agonism; inhibition, % at 9.3 µM; actives 0.21% (n = 340,000); AID 504357; in the data active = inhibition above about 22%, passing the limit was not always enough
HTR5A inv ctr: inverse agonist of human HTR5A in OPRM1-OPRD1 counter-screen; P47898; HTR5A cell line, luminescence, inverse agonism; inhibition, % at 9.3 µM; actives 0.083% (n = 340,000); in the data active = inhibition mostly above about 23%, no sharp cut-off; inactive = mostly below about 18%
OPRM1-D1 ag cf: OPRM1-OPRD1 heterodimer agonism, confirmation; shares compounds with MOR-DOR ag; cells, MOR-DOR heterodimerization, luminescence complementation; activation, % at 9.3 µM; actives 45% (n = 830)
HTR5A ag ctr2: HTR5A agonism, opioid heterodimer counter-screen; shares compounds with MOR-DOR ag; AID 504905; activation, % at 9.3 µM; actives 8% (n = 830); HTR5A agonist counterscreen, cell luminescence; in the data active = activation above about 17%
Of the large screens only hits and unclear results are named; the others gave an inactive call (follow-up assays come after a bar, where shown). Cut-off read from the data, not from the text of the source, unless noted: active = activation above about 18%; inactive = the rest.

O=C1NCN(c2ccccc2)C12CCN(CCCC(c1ccc(F)cc1)c1ccc(F)cc1)CC2	MOR-DOR ag 30.8 | OPRM1-D1 ag cf inactive | HTR5A ag ctr2 inactive
CNCc1cc(Br)c(OCC(=O)Nc2ccccc2OC)c(OC)c1	none
Cc1ccc2nc(-c3ccccc3)cc(C(=O)Nc3cccnc3)c2c1	HTR5A ag 13
CCn1cc(CN2CCCC(C(=O)Nc3ccc(-c4nc5ccccc5[nH]4)cc3)C2)c(C)n1 (stereo unspecified)	MOR-DOR ag 31 | OPRM1-D1 ag cf inactive | HTR5A ag ctr2 inactive
Cc1ccc(N2CCN(c3ccc(NCc4nc5ccccc5n4C)cc3)CC2)cc1	MOR-DOR ag 282.8 | OPRM1-D1 ag cf 45.9 | HTR5A ag ctr2 30.1
COCCCNC(=O)/C=C/c1cccc(Cl)c1	none
CC(=O)c1ccc(NC(=O)CN2CCN(S(=O)(=O)c3ccc4ccccc4c3)CC2)cc1	none
CC(C)(C)NCCC(O)c1cc(C(F)(F)F)nc2c(C(F)(F)F)cccc12 (stereo unspecified)	none
S=c1nc2ccccc2c2nc(-c3ccccc3)[nH]n12	HTR5A ag 9.2
O=C(C1=C(c2ccccc2)C(=O)c2ccccc2C1=O)c1ccccc1	MOR-DOR ag 20.2 | OPRM1-D1 ag cf inactive | HTR5A ag ctr2 inactive
O=C(OCc1ccccc1)/C(=C/c1cccc(Br)c1)NC(=O)c1ccco1	MOR-DOR ag 20.8 | OPRM1-D1 ag cf inactive | HTR5A ag ctr2 inactive
Cc1ccc(/C=N/NC(=O)c2cccc(S(=O)(=O)Nc3cccc(Cl)c3)c2)o1	MOR-DOR ag 19 | OPRM1-D1 ag cf 22 | HTR5A ag ctr2 inactive
CCc1ccc(S(=O)(=O)/N=C2/C=C(Sc3ncn[nH]3)C(=O)c3ccccc32)cc1	MOR-DOR ag 30
CN(C)CCOc1ccc(-c2c(-c3ccsc3)sc3ccccc23)cc1	none
O=C(COC(=O)/C=C/c1ccc(S(=O)(=O)N2CCOCC2)cc1)NC1CCCCCCC1	none
CCOC(=O)C(=CNc1cc(C)nn1-c1ccc(Cl)cc1)C(=O)OCC	HTR5A ag 10.4
CCN1CCN(Cc2ccc(NC(=O)c3cc(NC(=O)c4cc(C)on4)cc(OC)c3)cc2C(F)(F)F)CC1	none
CC(Sc1nc(N)cc(=O)[nH]1)C(=O)NC1CCCCC1 (stereo unspecified)	none
Cc1oc2c(C)c(O)ccc2c(=O)c1-c1cnn(-c2ccccc2)c1	MOR-DOR ag 18.5 | OPRM1-D1 ag cf inactive | HTR5A ag ctr2 inactive
CSc1ccc(/C=N/NC(=O)c2ccccc2Cl)cc1	none
CCOc1ccc(Nc2c3ccccc3nc3ccccc23)cc1	MOR-DOR ag 20 | OPRM1-D1 ag cf 37 | HTR5A ag ctr2 inactive
CC(NCCC1(Cc2ccccc2Cl)CCOC(C)(C)C1)c1cccs1 (stereo unspecified)	MOR-DOR ag 44.7 | OPRM1-D1 ag cf inactive | HTR5A ag ctr2 inactive
CCOC(=O)c1sc2nc(SCC(=O)NCc3ccco3)n(Cc3ccccc3)c(=O)c2c1C	MOR-DOR ag 150.3 | OPRM1-D1 ag cf inactive | HTR5A ag ctr2 inactive
COC(=O)c1cccc(NC(=O)c2ccco2)c1	none
CCOC(=O)C1CCN(CC(=O)c2c(C)n(C)c3ccc(OC)cc23)CC1	none
CN1CCS/C1=C/C=C1/SC(=S)N(Cc2ccccc2)C1=O	none
O=C(Nc1ccccn1)c1cc(-c2cccnc2)nc2ccc(Br)cc12	MOR-DOR ag 32.8 | OPRM1-D1 ag cf 20.1 | HTR5A ag ctr2 inactive
O=C(CSC(=S)N1CCCC1)N1CCN(S(=O)(=O)c2ccccc2F)CC1	none
COc1cc(CNCCc2c[nH]c3ccccc23)ccc1OCc1ccc(F)cc1	HTR5A ag 11
CCOCCCn1c(=S)[nH]c2cc(C(=O)N3CCN(c4ccccc4)CC3)ccc2c1=O	none
CCOc1ccc(CCNC(=O)COC(=O)/C=C/c2ccco2)cc1OCC	none
